Experimental findings from PubChem BioAssay AID2685 (National Center for Advancing Translational Sciences (NCATS), 2010) are described below.

The whole screen tested about 320,000 compounds, of which about 2,100 (0.66%) were called active. Inconclusive results (about 53%) are left out. The sample holds actives, similar compounds and a random draw of the others, so the mix is not that of the screen. The call rests on the fitted dose curve; in most records, active means well fitted inhibition curve with a large enough effect in the signal ratio, with a control signal flat (not every such curve was filed as active); inconclusive means small, poorly fitted or top-dose-only effect, or effect the other way, or a change in a side signal; inactive means flat fitted curve, though single readings scatter; the % refers to the signal ratio.
Potency means the concentration at half of the fitted maximal effect.

The nature of the assay: qHTS Assay for Lipid Storage Modulators in Drosophila S3 Cells.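 On cell number change: cells counted by Cell Tracker Red CMTPX staining in the red channel.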 On lipid storage change, negative = inhibition: on the % scale 0 is the no-effect control and ±100 the full control effect. Conditions: BODIPY lipid droplet fluorescence, 18-24 h, cells fed with added oleic acid; cell number change: measured here: cell count max response; series mostly up to 46.1 µM; lipid storage change, negative = inhibition: at the top concentration. Summed up:
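Drosophila S3 cells got compounds at several concentrations plus oleic acid (400 uM solution). Laser-scanning cytometry with 488 nm excitation read lipid droplets at 500-530 nm and cells at 575-640 nm. Percent activity was relative to 20 uM Triacsin C.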
Background: In qHTS, concentration-response curves come from the screen itself.
Take `CC(=O)NCC1CCCN(C(=O)c2oc3c(F)cccc3c2C)C1` (stereo unspecified): the molecule was called inactive and the cell number change is -13.1%.

`CC(NC(=O)CN(c1ccc(Br)cc1)S(C)(=O)=O)c1ccccc1` (stereo unspecified): the “lipid storage change, negative = inhibition” value is -4.37% (inactive) and the cell number change was 6.99%.

On to `Cc1cc(C(=O)Nc2ccc3c(c2)OCCO3)ccc1[N+](=O)[O-]`, for which the “lipid storage change, negative = inhibition” value is -9.88% (inactive) and the cell number change is 0.293%. Consider `CCCCCN=CC1=C(O)CC(c2ccccc2)CC1=O` (stereo unspecified), for which the “lipid storage change, negative = inhibition” value was -7.93% (inactive) and the cell number change is -15.5%.

In the case of `Cc1ccc(N(Cc2cc3cc(C)ccc3[nH]c2=O)S(=O)(=O)c2ccccc2)cc1`, the molecule was called inactive and the cell number change was -3.48%. `CCC1=NN2C(=N)/C(=C/c3ccc(OS(=O)(=O)c4ccc(C)cc4)c(OC)c3)C(=O)N=C2S1`: the “lipid storage change, negative = inhibition” value was 3.12% (inactive) and the cell number change is 5%. The matching figures for `O=c1ccn(Cc2ccccc2)c2ccccc12`: -28% (inactive) and -20.5%. As for `O=C(N[C@@H](CO)C(=O)NCc1ccccc1)c1ccc(C(F)(F)F)cc1`, the “lipid storage change, negative = inhibition” value was 5.11% (inactive) and the cell number change stood at 23.3%.

For the molecule `CC1CN(C(=O)c2ccc(COc3ccc4ccccc4c3)o2)CC(C)O1` (stereo unspecified), the “lipid storage change, negative = inhibition” value is 17.9% (inactive) and the cell number change was 18.9%. Take `CC(=O)Nc1ccc(OCC(O)Cn2c3ccccc3c3ccccc32)c(C)c1` (stereo unspecified): the “lipid storage change, negative = inhibition” value is -3.13% (inactive) and the cell number change is -16.4%. `O=C(Nc1cccc(-c2cccc(Cl)c2)c1)C1CCN(CC2CCOC2)CC1` (stereo unspecified): the “lipid storage change, negative = inhibition” value is -4.19% (inactive) and the cell number change came out at 26.5%.

In the case of `Cc1cccc(C(=O)Nc2ccc(N3CCN(S(C)(=O)=O)CC3)cc2)c1`, the “lipid storage change, negative = inhibition” value is -0.275% (inactive) and the cell number change came out at 1.55%. `CC(C)c1onc(C(=O)N2CCCCC2)c1[N+](=O)[O-]`: the Potency is 0.82 µM (active) and the cell number change is -22.7%. With `COc1ccc(-n2nc([N+](=O)[O-])c(=NCCc3ccc(OC)c(OC)c3)n2O)cc1`, the Potency was 0.82 µM (active) and the cell number change was -7.82%. Regarding `Cc1ccc(N(CC(N)=O)C2SC(=O)NC2=O)cc1` (stereo unspecified), the “lipid storage change, negative = inhibition” value was -4.95% (inactive) and the cell number change is 8.58%. Taken in the same sequence, the figures for `Cc1ccc(S(=O)(=O)N(C)/N=C/c2ccc(N(C)C)cc2)cc1` were 7.16% (inactive) and 12.7%.

Take `O=C(N/N=C\c1cccnc1)C1c2ccccc2Oc2ccccc21`: the “lipid storage change, negative = inhibition” value is 0.808% (inactive) and the cell number change is -0.813%. Taken in the same sequence, the figures for `COc1ccccc1NNC(=O)c1cc(C(C)(C)C)nn1Cc1ccccc1` were 3.58% (inactive) and 13.3%.

`CCCNS(=O)(=O)c1cccc2cccnc12`: the cell number change was 2.48% and the lipid storage change, negative = inhibition was -0.974% [at 9.22 µM] (inactive). Taken in the same sequence, the figures for `CCCOc1ccc(C(C)=O)cc1CC(C(=O)OCC)C(=O)OCC` were 1.14% and 0.302% (inactive). Regarding `COC(CNC(=O)c1cc(S(=O)(=O)N2CCc3ccccc32)ccc1F)OC`, the “lipid storage change, negative = inhibition” value is 11.3% (inactive).

With `O=C(COC(=O)c1ccc(Br)o1)NCCc1ccccc1`, the “lipid storage change, negative = inhibition” value was -3.74% (inactive) and the cell number change was 14.1%. Taken in the same sequence, the figures for `O=C(CC(=O)Nc1ccccn1)Nc1ccccn1` were 6.74% (inactive) and 4.61%.

For `C=CCn1c(CCNC(=O)c2ccc(Cl)c(Cl)c2)nnc1SCCOc1ccc(OC)cc1`, the “lipid storage change, negative = inhibition” value was 2.78% (inactive) and the cell number change was found to be -3.68%.

On to `O=C(N/N=C/c1ccc([N+](=O)[O-])o1)C(=O)Nc1ccc(C(=O)O)cc1`, for which the “lipid storage change, negative = inhibition” value is 13.1% (inactive) and the cell number change was 8.32%.

Turning to `CC(C)(C)NC(=O)COC(=O)c1cc(S(=O)(=O)N2CCCCC2)ccc1N1CCOCC1`, the molecule was classed as inactive. With `Cc1ccnc(NC(=O)c2ccc(N3C(=O)CCC3=O)cc2)c1`, the “lipid storage change, negative = inhibition” value was -7.96% (inactive) and the cell number change was -2.76%. `COc1ccc(N2C(=O)NC(NC(=O)C(C)(C)C)(C(F)(F)F)C2=O)cc1` (stereo unspecified): the “lipid storage change, negative = inhibition” value is 4.27% (inactive) and the cell number change was -16.8%.

On to `COc1ccc([C@@H]2C[C@H](c3ccccc3)Oc3cc(OC)c(OC)c(OC)c32)cc1`, for which the Potency is 4.61 µM (active) and the cell number change came out at -18.2%.

For `O=C(O)c1ccc(N/N=C2/CCCc3ccccc32)cc1`, the “lipid storage change, negative = inhibition” value was 1.14% (inactive) and the cell number change was 24.2%.

With `Cc1cc(C)n2c(SCC#N)nnc2n1`, the call was inactive. `CCc1ncc(CN2CCCC(C(=O)Nc3cccc(-c4ccc(F)cc4)c3)C2)cn1` (stereo unspecified): the Potency was 20.6 µM (active) and the cell number change is -24.6%.

Turning to `CSC1=NNC(c2ccc(C(C)(C)C)cc2)=NN1`, the “lipid storage change, negative = inhibition” value is 3.5% (inactive) and the cell number change was found to be 21%. On to `Cc1ccc(N2CCN(S(=O)(=O)c3cccs3)CC2C)cc1` (stereo unspecified), for which the Potency was 3.66 µM (active) and the cell number change was determined as -24.3%. Turning to `O=C(NC1CCCCC1)C1CCCN(S(=O)(=O)c2ccc(F)cc2)C1` (stereo unspecified), the molecule was called inactive and the cell number change was 2.52%. For `Cc1ccccc1N(Cc1cc(=O)[nH]c2ccccc12)C(=O)CCl`, the molecule was classed as inactive and the cell number change was 13.2%. As for `COc1ccc(CNC(=O)c2cccnc2Sc2ccc(C)c(C)c2)cc1`, the “lipid storage change, negative = inhibition” value was 12.2% (inactive) and the cell number change was -8.63%.

For the molecule `O=C(CSC1=NCCS1)N1CCN(c2ccccc2)CC1`, the “lipid storage change, negative = inhibition” value was -9.79% (inactive) and the cell number change is -11.5%. As to `COc1ccccc1NC(=O)C(C)NS(=O)(=O)c1ccc(Cl)cc1` (stereo unspecified), the Potency is 6.51 µM (active) and the cell number change worked out at 10.9%.

Regarding `CCC(=O)N1CCN(c2ccccc2NC(=O)c2ccc([N+](=O)[O-])o2)CC1`, the Potency was 10.3 µM (active) and the cell number change is -1.26%. On to `Cc1noc(C)c1C(=O)Nc1nnc(CC(C)C)s1`, for which the “lipid storage change, negative = inhibition” value was -7.24% (inactive) and the cell number change came to 23.9%.

Regarding `CCNc1nc(NCC)n2c(SCC(=O)c3ccccc3Cl)nnc2n1`, the “lipid storage change, negative = inhibition” value was 12.4% (inactive).

For the molecule `CCc1nc(SCC(=O)Nc2ccc(F)cc2)c2c(=O)n(C)c(=O)n(C)c2n1`, the “lipid storage change, negative = inhibition” value is -28.8% (inactive) and the cell number change was 7.11%. As for `COc1ccc(OCc2cc(C(=O)N(C)C(C)c3ccon3)no2)c(Cl)c1` (stereo unspecified), the molecule was classed as inactive and the cell number change was determined as -9.97%. The matching figures for `Cc1ccc2[nH]c(=O)c(CN(CC3CCCO3)C(=O)c3cccs3)cc2c1` (stereo unspecified): “inactive” and 31.3%.
